{
  "source": "PubChem BioAssay AID1053184",
  "about": "(Broad Institute, 2014)",
  "note": "Measured potencies and affinities stand elsewhere. Calls of active or inactive are those of the source.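 Rule for the calls: active = cell killing, with a fitted half-maximal concentration at or below twice the top valid dose tested; inconclusive = flat curve between 30% and 70% signal loss, or poor fit; inactive = effect in the rising direction, plus the rest.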",
  "data": [
    {"assay": "cytotoxicity in A549 cells, dose response, cytotoxicity control, cell-based, cherry-picked samples (AID 1053184)", "settings": "A549 viability, CellTiter-Glo ATP luminescence, 72 h; series mostly up to 26 µM", "values": [
      {"smiles": "COc1cccc(-c2cccc(-c3nc(C(=O)Nc4ccc(-c5ccccc5)cc4)cc4c3[C@@H](CCO)N(S(=O)C(C)(C)C)C4)c2)c1", "note": "(stereo partly specified)", "outcome": "inactive"},
      {"smiles": "CO[C@@H](CN(C)Cc1cc(F)ccc1F)[C@@H](C)CN(C(=O)Nc1ccc(C(F)(F)F)cc1)[C@H](C)CO", "outcome": "inactive"},
      {"smiles": "C/C=C/c1ccc([C@H]2[C@@H](CO)N3C(=O)CN(Cc4ccc(F)cc4)C[C@@H]23)cc1", "outcome": "inactive"},
      {"smiles": "COc1cc(CN2C[C@@H]3N[C@H](C2)C3c2ccc(-c3ccc(C#N)cc3)cc2)cc(OC)c1", "note": "(stereo partly specified)", "outcome": "inactive"},
      {"smiles": "CN(C)C(=O)c1cccc(-c2ccc(C3[C@@H]4CN(Cc5ccccc5F)C[C@H]3N4)cc2)c1", "note": "(stereo partly specified)", "outcome": "inactive"},
      {"smiles": "C[C@H](CO)N1C[C@H](C)[C@@H](CN(C)Cc2ccccc2)Oc2c(NC(=O)Cc3cn(C)c4ccccc34)cccc2C1=O", "outcome": "inactive"},
      {"smiles": "N#Cc1cccc(-c2ccc(C3[C@@H]4CN(C(=O)Nc5ccc(C(F)(F)F)cc5)C[C@H]3N4)cc2)c1", "note": "(stereo partly specified)", "outcome": "inactive"},
      {"smiles": "COc1ccc2c3c(n(C)c2c1)[C@@H](CO)N(CC1CC1)CC31CN(C(=O)c2ccc3c(c2)OCO3)C1", "outcome": "inactive"},
      {"smiles": "O=S(=O)(c1ccc(F)cc1)N1C[C@@H]2N[C@H](C1)C2c1ccc(/C=C/c2ccccc2)cc1", "note": "(stereo partly specified)", "outcome": "inactive"},
      {"smiles": "CNC[C@@H]1Oc2cc(C#Cc3ccccc3OC)ccc2S(=O)(=O)N([C@H](C)CO)C[C@H]1C", "outcome": "inactive"},
      {"smiles": "C[C@H]1CNC(=O)[C@@H](Cc2ccc(C(F)(F)F)cc2)CCn2nncc2COC1", "outcome": "inactive"}
    ]}
  ]
}
